Results: PubChem BioAssay (NCI)
Compounds without any hit were thinned out: in the full panel of roughly 79,000, 15% have a hit. No stated cut-off is given here; in the data, active means growth inhibition above about 70%; inactive means the rest.

Columns and labels:
[1] = NCI Yeast Anticancer Drug Screen. Data for the rad50 strain (AID 155);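 further: 0% = growth of vehicle-only cultures of the same strain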; details: S. cerevisiae rad50 strain growth inhibition; at 50.0 µM; hits give high values
Summary of the method: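 Compounds were tested on a yeast strain with an engineered DNA damage repair alteration; the reported value is growth inhibition normalised to vehicle treatment.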

[2] = NCI Yeast Anticancer Drug Screen. Data for the mec2-1 strain (AID 157); details: S. cerevisiae mec2-1 strain, at 50.0 µM, hits give high values
Summary of the method: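 Using mec2-1 yeast: add compound, measure growth, express inhibition versus vehicle-treated cultures.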

[3] = NCI Yeast Anticancer Drug Screen. Data for the sgs1 mgt1 strain (AID 161);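 further: 0% = growth of cultures given vehicle only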; details: S. cerevisiae sgs1 mgt1 strain, at 50.0 µM, hits give high values
Summary of the method: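 Growth of a repair-deficient yeast mutant was monitored after compound treatment and expressed as inhibition relative to vehicle-treated cultures.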

[4] = NCI Yeast Anticancer Drug Screen. Data for the cln2 rad14 strain (AID 165);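 further: 0% = growth equal to vehicle treated cultures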; details: S. cerevisiae cln2 rad14 strain, at 50.0 µM, hits give high values
Summary of the method: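 Yeast strain cln2 rad14, bearing defects in cell cycle control and DNA repair, serves as the test system; values reflect growth inhibition compared with vehicle.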

[5] = NCI Yeast Anticancer Drug Screen. Data for the bub3 strain (AID 167); details: S. cerevisiae bub3 mutant strain, at 50.0 µM, hits give high values
Summary of the method: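 Growth of a checkpoint-deficient yeast mutant is measured after compound exposure. Values represent inhibition relative to vehicle.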

[6] = NCI Yeast Anticancer Drug Screen. Data for the mlh1 rad18 strain (AID 175); details: S. cerevisiae mlh1 rad18 strain growth inhibition; at 50.0 µM; hits give high values
Summary of the method: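 Steps: expose repair-defective yeast to compound; measure growth; express inhibition against vehicle-treated controls.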

Measured: growth inhibition

O=[N+]([O-])c1cccnc1Sc1nc2ccccc2[nH]1
inactive: [1] 20.2% | [2] 17.9% | [3] 25.5% | [4] -20.5% | [5] 21.8% | [6] 6.2%

CC(=O)[O-].Cc1ccnc(NS(=O)(=O)c2ccc(N=Cc3ccccc3[O-])cc2)n1.Cc1ccnc(NS(=O)(=O)c2ccc(N=Cc3ccccc3[O-])cc2)n1.[Cu+2]
inactive: [1] 9% | [2] 2% | [3] 2.6% | [4] 19.1% | [5] 11.1% | [6] 34.4%

Clc1ccc(CSc2cnnc(SCc3ccc(Cl)cc3)c2SCc2ccc(Cl)cc2)cc1
inactive: [1] -11.4% | [2] 15.2% | [3] -10.9% | [4] -60% | [5] -3.75% | [6] -30.4%

Cc1ccccc1C(N)=O
inactive: [1] 23.7% | [2] 3.6% | [3] 11.2% | [4] -12.6% | [5] 12.8% | [6] 26.5%

CC(=O)Nc1ccc(OCCCc2ccccc2)c([N+](=O)[O-])c1
inactive: [1] -7.2% | [2] 43.6% | [3] 23.5% | [4] -20.7% | [5] 20.4% | [6] -2.65%

COC(=O)CCCCCCC/C=N/Nc1ccc([N+](=O)[O-])cc1[N+](=O)[O-]
inactive: [1] 6.9% | [2] 22% | [3] 4.7% | [4] 8.85% | [5] 7.3% | [6] 17.4%

CCOC(=O)C(c1ccc(C)cc1)C(Cl)(Cl)Cl (stereo not drawn)
inactive: [1] 2.45% | [2] -9.55% | [3] 3.85% | [4] -1.05% | [5] -11.5% | [6] 26.4%

CC1=NN(C(=O)c2ccncc2)C(=O)C1N=Nc1ccc([N+](=O)[O-])cc1Cl (stereo not drawn)
inactive: [1] 47.1% | [2] 9.95% | [3] 21.3% | [4] -26.1% | [5] -2.1% | [6] 14.1%

COc1ccccc1/C=C1\C(=O)N(C(=O)Cc2ccccc2)N=C1C
inactive: [1] -4.4% | [2] -8.15% | [3] -54.2% | [4] -10.8% | [5] -3.85% | [6] -25.4%

CCCCCCCCCCC#N
inactive: [1] 15.2% | [2] -8.4% | [3] -5.6% | [4] 14.6% | [5] 9.15% | [6] -17.6%

CC(=O)OC1CC2(C)OC(Cc3ccccc32)O1 (stereo not drawn)
inactive: [1] -37.2% | [2] -3.05% | [3] -58.6% | [4] 4.4% | [5] -23.1% | [6] -43.5%

Cc1cccc(C)c1NC(=S)N1CCC(CCCC2CCN(C(=S)Nc3c(C)cccc3C)CC2)CC1
inactive: [1] -12.8% | [2] -18.6% | [3] -1.65% | [4] 15.7% | [5] 4.8% | [6] 12.2%

S=C(Nc1ccc(Cl)cc1)Nc1ccc(Cc2ccc(NC(=S)Nc3ccc(Cl)cc3)cc2)cc1
inactive: [1] 53.9% | [2] 36.2% | [3] 49.6% | [4] 59.4% | [5] 53.6% | [6] 20.4%

CC(Cl)CN1c2ccccc2Sc2ccc(Cl)cc21 (stereo not drawn)
inactive: [1] 33% | [2] -5.4% | [3] 2.35% | [4] 23% | [5] 5.35% | [6] 16.8%

CCCCCCOC(=O)c1cccc(C)c1
inactive: [1] 7.15% | [2] 4.4% | [3] 5.8% | [4] -35% | [5] 6.85% | [6] 11.2%

CCCCCCCCCCCCCCCCCCCCOC1OC(COC(C)=O)C(OC(C)=O)C(OC(C)=O)C1OC(C)=O (stereo not drawn)
inactive: [1] -21.3% | [2] -14.2% | [3] -16.9% | [4] 12% | [5] -5.7% | [6] -20.4%

O=C1OC(=O)C2=C1C1C=CC2CC1
inactive: [1] 3.4% | [2] -7.05% | [3] 3% | [4] 0% | [5] -9.05% | [6] 13.4%

OC12CC/C(=N/OCc3ccccc3)CC1c1ccccc12 (stereo not drawn)
inactive: [1] 11.2% | [2] -22.9% | [3] -29.8% | [4] -16% | [5] -36.1% | [6] 0.45%

CNc1c(F)cc(N=Nc2ccccc2)cc1F
inactive: [1] 14.7% | [2] -8.2% | [3] 30% | [4] -20.7% | [5] -4% | [6] 10.1%

c1ccc(-c2cc(-c3cc(-c4ccccc4)n[nH]3)[nH]n2)cc1
inactive: [1] -9.95% | [2] -8.15% | [3] -21.4% | [4] -19.2% | [5] -16.6% | [6] -37.1%

CCOC(=O)CC(=O)Nc1cccc2sc3ncccc3c(=O)c12
inactive: [1] -35.4% | [2] -52.6% | [3] -4.25% | [4] 15.4% | [5] 0.7% | [6] 0.2%

OCC1CC1c1ccccc1 (stereo not drawn)
inactive: [1] -4.75% | [2] -0.65% | [3] -6.4% | [4] 10.5% | [5] 10.7% | [6] 5.55%

S=c1cc(S)sc2c1c(=S)sc1nc3ccccn3c(=S)c12
inactive: [1] -2.35% | [2] 28.6% | [3] 35.3% | [4] 18% | [5] 24.6% | [6] 45%

Cc1cc(C)c([N+](=O)[O-])c(N)n1
inactive: [1] 8.45% | [2] -6.6% | [3] -5.85% | [4] -52% | [5] 1.2% | [6] -12.1%

COc1ccc(C=O)c(C(=O)O)c1OC
inactive: [1] -7.7% | [2] -52.9% | [3] -2.8% | [4] 17.2% | [5] -20.2% | [6] -3.7%

O=C(O)c1cc2c(c(C(=O)O)c1O)CCCC2
inactive: [1] 11.3% | [2] -19.6% | [3] 9.95% | [4] -23.2% | [5] -6.35% | [6] -4.85%

Cc1cccc(NC(=O)c2ccc(Cl)c(Cl)c2)c1
inactive: [1] 11.3% | [2] 13.7% | [3] -0.25% | [4] -65.6% | [5] 30.4% | [6] -8.65%

CC(C)(C)C(=O)Oc1ccc[nH]c1=O
inactive: [1] 23.4% | [2] -13.9% | [3] 2.35% | [4] -27.6% | [5] -13.7% | [6] -2.1%

c1ccc2c(c1)n1nnnc1c1nnnn21
inactive: [1] 34.6% | [2] -10.4% | [3] 20.1% | [4] 23.7% | [5] 4.85% | [6] 24.4%

CCCCCCCCCCCCCCCCC(NC(C)=O)(C(=O)OCC)C(=O)OCC
inactive: [1] 23.9% | [2] 1.65% | [3] 20.9% | [4] 30.2% | [5] -1.25% | [6] 23.6%

COC(=O)c1cc(C(=O)c2ccccc2)cc2c1c(=O)[nH]c1ccccc12
inactive: [1] -0.95% | [2] -7.5% | [3] -16.4% | [4] -5.7% | [5] -23.9% | [6] 6.75%

NC(=O)CC[n+]1ccc(C(=O)O)cc1
inactive: [1] -21.8% | [2] -31.7% | [3] -6.1% | [4] 0.4% | [5] -25.1% | [6] -5.05%

C[n+]1cc(I)cc2ccccc21
inactive: [1] 3.85% | [2] -3.45% | [3] -9.55% | [4] -0.2% | [5] 4.05% | [6] 5.05%

CC(=O)CCn1c(=S)sc2ccccc21
inactive: [1] -6.3% | [2] 30.2% | [3] 59.5% | [4] 12.2% | [5] 29.7% | [6] -28.6%

NC12CC3CC(C1)CC(C(=O)O)(C3)C2
inactive: [1] 1.65% | [2] 3.05% | [3] -2.75% | [4] 3.45% | [5] 6.7% | [6] -7.1%

CC(=O)OCC1OC(OC(C)=O)C(NC(=O)c2ccc(Br)cc2)C(OC(C)=O)C1OC(C)=O (stereo not drawn)
inactive: [1] 42.1% | [2] 19.4% | [3] 39.5% | [4] 19.6% | [5] -1.1% | [6] 31.8%

CN(C)COC(=S)SCC(=O)O
inactive: [1] 8.4% | [2] -0.85% | [3] 2.6% | [4] -26.6% | [5] -3.05% | [6] -1.9%

CN(C)c1nc2nccnc2c(=O)[nH]1
inactive: [1] 11.4% | [2] -1.75% | [3] -11.2% | [4] -52.5% | [5] 6.45% | [6] -14.3%
